Assay outcomes (PubChem)
HSP90 refold inh – blocks HSP90-mediated luciferase refolding in reticulocyte lysate; Rabbit reticulocyte lysate, luciferase refolding luminescence, 3 h; inhibition, % at 5.6 µM; 290,000 tested, 0.91% active;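 active means inhibition above the screen-wide mean plus 3 SD, computed separately per campaign, cut at about 16% in these data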;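 further: 0% = DMSO wells and 100% = 60 µM geldanamycin wells; inhibitors lower the luminescence because luciferase stays unfolded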
p-CIP stab down – compounds decreasing mouse p/CIP protein stability; Q05BA5; F442A p/CIP-EGFP cells, EGFP fluorescence, 16 h; decrease of EGFP signal, % at 10 µM; 290,000 tested, 0.01% active; AID 1984;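 active means EGFP signal decrease of at least 30% at 10 µM or well 3 SD below plate mean, unless failing retest; inactive means the rest, including hits failing retest or dose response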
NALP1 yeast inh – inhibitors of NALP1 inflammasome in yeast; S. cerevisiae NALP1/ASC/caspase-1 growth, X-gal OD620, 72 h; AID 2071; inhibition, % at 10 µM; 280,000 tested, 0.61% active; in the data active means inhibition mostly above about 24%, no sharp cut-off; inactive means mostly below about 32%
HSF1 inh – HSF1 inhibition. NIH3T3-HGL HSE-luciferase, MG132-induced, luminescence 8 h; active compounds read low. activity change, negative = inhibition, % at 7.5 µM (by protocol). 300,000 tested, 0.77% active. AID 2098;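 active means more than half of replicate wells show activity change below -50%, luminescence cut by over half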;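 further: luciferase reports HSF-1 transcriptional activity via heat shock element; 0% = median of DMSO wells and -100% = zero luminescence signal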
Hsp70 activator – Hsp70 transcriptional activation, primary screen | activation, % at 10 µM | 200,000 tested, 0.04% active | AID 1203 | HeLa Hsp70 promoter luciferase reporter, luminescence; scaled: vehicle 0, proteasome-inhibitor control 100%;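 active means activation above the mean across all tested compounds plus 3 SD, cutoff set per campaign, cut at about 5.5% in these data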;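 further: 100% = MG132 at 30 µM as the positive control and 0% = DMSO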
HSF-1 act – increases HSF-1 driven luciferase reporter signal; activation, % at 9 µM; AID 504408; NIH3T3-HGL HSF-1 luciferase reporter, MG132, 8 h; 100% = twice DMSO control signal; 300,000 tested, 1.7% active;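 active means mean replicate activation of at least 50% with a set share of replicates each reaching 50%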;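 further: 0% = median of the neutral control wells and 100% = twice that signal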
Active calls of the source: *; i = inactive; x = no result shown. Most compounds without a hit are left out; they make up all but 3.8% or so of the library.

SMILES	HSP90 refold inh	p-CIP stab down	NALP1 yeast inh	HSF1 inh	Hsp70 activator	HSF-1 act
O=C(Cn1cnc2nc3n(c2c1=O)CCC3)NCc1ccccc1	-3	8	23	-6	0	-4
O=[N+]([O-])c1ccc(S(=O)(=O)c2ccccc2)nc1	4	-17	21	-96*	x	-96
O=C(NN=C1CCCCCC1)c1cccs1	-1	6	2	3	x	21
CC1(C(=O)N/N=C/c2c(F)c(F)c(F)c(F)c2F)CC1(Cl)Cl (stereo not drawn)	x	x	x	-4	x	22
COc1ccc(-c2c(C)nn3c(-c4ccccc4)cc(C)nc23)cc1	2	0	14	1	0	-1
CCC(Sc1nc2n[nH]c(C)c2c(=N)n1-c1cccc(Cl)c1)C(=O)NCCOC (stereo not drawn)	-2	0	19	-4	0	6
NS(=O)(=O)c1ccc(CNc2ccc3ccccc3n2)cc1	-1	3	19	7	x	23
Oc1ccc(N2CCN(Cc3cc4c(cc3Br)OCCO4)CC2)cc1	-7	-5	-2	-4	x	-13
COC(=O)C(=C/C(C)=C/c1cccs1)C(=O)OC	1	1	1	32	0	66*
CCOC(=O)CSc1nc2ccc(C)cc2cc1C#N	1	6	0	32	1	68*
O=C(c1nnsc1S(=O)c1ccc(Cl)cc1)N1CCOCC1 (stereo not drawn)	8	0	67*	194	0	267*
CCCn1cc(S(=O)(=O)c2ccccc2)c(=O)c2cc(OCC)ccc21	-2	-2	10	1	x	16
COc1cc(/C=N/NC(=O)CSc2nc3ccccc3n2C)cc(OC)c1OC	0	-10	23	3	0	6
O=C(Nc1cccc2c1CCCC2)c1cc([N+](=O)[O-])ccc1Cl	-3	3	17	31	0	55*
Cc1ccc(-n2ncc(Br)c(Br)c2=O)cc1	0	64	-20	-85*	5	-85
CCCCCn1c(SCc2cccc(C)c2)nc2c1c(=O)[nH]c(=O)n2C	x	-4	7	27	x	60*
Cc1sc2nc(C3CC3)nc(SCC(=O)NCc3ccco3)c2c1C	-2	-4	18	3	0	19
Cc1cc(C)c2cc(C(=O)Nc3ccccc3)[nH]c2c1	-2	0	4	21	x	37
CC(=O)c1c(C)[nH]c(C(=O)N2CCN(c3ncccn3)CC2)c1C	-1	-20	38*	-3	0	-9
Cc1cc(SCC(=O)N/N=C/c2ccc(O)c(O)c2)c(C)cc1Br	-3	14	7	41	0	63*
CCc1cc[n+](CC(=O)Nc2ccc(Cl)cc2Cl)cc1	1	6	20	-72*	0	-77
Cc1cccc(N2C(=O)CC(Cn3nc(C)cc3C)C2=O)c1 (stereo not drawn)	-7	-14	x	-1	x	8
Cc1onc(-c2ccccc2)c1C(=O)c1ccccc1	0	-4	9	-7	x	6
Nc1nc2ccccc2n1/N=C/c1cccnc1	7	x	x	0	0	1
Cc1nc(-c2ccc(C(=O)Nc3ccc(F)cc3)cc2)cs1	3	-25	9	19	0	67*
Cc1ccc(OCCCCNC2CCCC(C)C2C)c(C)c1 (stereo not drawn)	-1	5	30*	2	0	-1
CCCCN(C)C(=O)CCC(=O)Nc1ccc2nc(N3CCOCC3)cc(C)c2c1	5	-12	-1	4	0	6
CCOc1ccc(C2=Nc3ccccc3C(c3ccc(N4CCOCC4)cc3)=NN2)cc1	-2	-9	16	15	0	50
Cc1cc(O)c(NC(=O)c2cc([N+](=O)[O-])ccc2Cl)cc1C	-1	-16	0	99	0	100*
